Results on 24 compounds are retold here after the supplement of paper PMC7411640.

Counter-ions that a name gives are not always drawn.

The test system of the experiment is MDA-MB-468. The experiment can be described thus: phospho-S6 immunofluorescence (DAPI-normalised), per-plate z-score; higher = higher phospho-S6 signal (less pathway suppression). The note with it: 24 h. On the procedure: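 GPCR-targeted compound library (MedChemExpress HY-L006) tested on MDA-MB-468 PTEN-null TNBC cells in 384-well plates at 0.1, 1 or 10 uM, combined with vehicle, GDC0941 450 nM or lapatinib 1 uM, for 24 h. Phospho-S6 (S240/244) immunofluorescence normalised to DAPI and expressed as a per-plate z-score; values are the mean of biological triplicates.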

Regarding `CN(C)CC/C=C1/c2ccccc2Sc2ccc(Cl)cc21` [Chlorprothixene] (compound 10 µM), the “phospho-S6 immunofluorescence (z-score)” value is 0.1 (co-treatment: GDC0941 450 nM), -3.66 (co-treatment: lapatinib 1 uM) and 0.41 (co-treatment: vehicle).
For `C[C@@H](NCCCc1cccc(C(F)(F)F)c1)c1cccc2ccccc12` [Cinacalcet (hydrochloride)] (compound 10 µM), in that order: -5.88, -11.2 and -9.18.
On to `COc1ccc2c(c1)c(CC(=O)N1CCOCC1)c(C)n2C(=O)c1ccc(Cl)cc1` (compound 10 µM), for which the “phospho-S6 immunofluorescence (z-score)” value (co-treatment: GDC0941 450 nM) was -3.35, the “phospho-S6 immunofluorescence (z-score)” value (co-treatment: lapatinib 1 uM) was -6.12 and the “phospho-S6 immunofluorescence (z-score)” value (co-treatment: vehicle) is -6.12.
As for `OCCOCCN1CCN(C2=Nc3ccccc3Sc3ccccc32)CC1` [Quetiapine (fumarate)] (compound 10 µM), the “phospho-S6 immunofluorescence (z-score)” value is -0.84 (co-treatment: GDC0941 450 nM), 0.29 (co-treatment: lapatinib 1 uM) and -0.03 (co-treatment: vehicle).
For `C[C@@H](NCCCc1cccc(C(F)(F)F)c1)c1cccc2ccccc12` [Cinacalcet] (compound 10 µM), in that order: -5.01, -7.68 and -6.21.
For `CC(=O)OCC(=O)[C@@]1(O)CC[C@H]2[C@@H]3CCC4=CC(=O)CC[C@]4(C)[C@H]3C(=O)C[C@@]21C` [Cortisone (acetate)] (compound 10 µM), in that order: 0.51, 1.06 and 0.93.
On to `CC1OC2(CS1)CN1CCC2CC1` (configuration not stated) [Cevimeline (hydrochloride hemihydrate)] (compound 10 µM), for which the “phospho-S6 immunofluorescence (z-score)” value is 0.65 (co-treatment: GDC0941 450 nM), -0.04 (co-treatment: lapatinib 1 uM) and 0.89 (co-treatment: vehicle).
For `Cc1[nH]cnc1CN1CCc2c(c3ccccc3n2C)C1=O` [Alosetron (Hydrochloride)] (compound 10 µM), in that order: 0.22, -0.22 and 1.01.
On the same counts, the results for `CCOC(=O)N1CCC(NCCNC(=O)c2ccccc2C)CC1` (compound 10 µM) are 0.96, -0.15 and 1.13.
For `C[C@H](Cc1cc2c(c(C(N)=O)c1)N(CCCO)CC2)NCCOc1ccccc1OCC(F)(F)F` [Silodosin] (compound 10 µM), in that order: -0.57, -0.02 and 0.57.
In the case of `CCc1ccc(OCc2ccccc2C(=O)Nc2ccc3nc(C)cc(N)c3c2)cc1` (compound 10 µM), the “phospho-S6 immunofluorescence (z-score)” value was -5.98 (co-treatment: GDC0941 450 nM), -12 (co-treatment: lapatinib 1 uM) and -10.4 (co-treatment: vehicle).
On the same counts, the results for `CN(C)CCC=C1c2ccccc2C=Cc2ccccc21` [Cyclobenzaprine (hydrochloride)] (compound 10 µM) are 0.8, -0.8 and -0.18.
On the same counts, the results for `C[C@@H]1CCCN1CCc1cc2cc(-c3ccc(C#N)cc3)ccc2o1` (compound 10 µM) are -3.3, -4.56 and -0.97.
On the same counts, the results for `CC(NCCc1ccc(O)cc1)C(O)c1ccc(O)cc1` (configuration not stated) [Ritodrine (hydrochloride)] (compound 10 µM) are -0.01, 1.26 and 0.06.
Turning to `CCCCc1oc2ccc(NS(C)(=O)=O)cc2c1C(=O)c1ccc(OCCCN(CCCC)CCCC)cc1` [Dronedarone] (compound 10 µM), the “phospho-S6 immunofluorescence (z-score)” value (co-treatment: GDC0941 450 nM) was -3.7, the “phospho-S6 immunofluorescence (z-score)” value (co-treatment: lapatinib 1 uM) is -8.99 and the “phospho-S6 immunofluorescence (z-score)” value (co-treatment: vehicle) was -9.98.
For `Cc1nn(C)c2c1C(c1ccc(C(F)(F)F)cc1)C(C#N)=C(N)O2` (configuration not stated) (compound 10 µM), in that order: -1.17, 2.28 and 2.57.
For `CCCN(CCc1cccs1)[C@H]1CCc2c(O)cccc2C1` [Rotigotine] (compound 10 µM), in that order: 0.53, -0.05 and -0.73.
For `Cc1nc2c([nH]1)-c1ccccc1N(C(=O)c1ccc(NC(=O)c3ccccc3-c3ccccc3)cc1)CC2` [Conivaptan (hydrochloride)] (compound 10 µM), in that order: 0.65, 0.52 and 0.94.
With `C[C@]12CCC(=O)C=C1CC[C@@H]1[C@@H]2C(=O)C[C@@]2(C)[C@H]1CC[C@]2(O)C(=O)CO` [Cortisone] (compound 10 µM), the “phospho-S6 immunofluorescence (z-score)” value amounted to 0.47 (co-treatment: GDC0941 450 nM), 0.58 (co-treatment: lapatinib 1 uM) and 1.14 (co-treatment: vehicle).
On the same counts, the results for `CC(C)[C@H](N=C(NS(=O)(=O)c1ccc(Cl)cc1)N1C[C@H](c2ccccc2)C(c2ccc(Cl)cc2)=N1)C(N)=O` (compound 10 µM) are -2.11, -0.39 and 0.1.
For `C[C@H]1C[C@H]2[C@@H]3CCC4=CC(=O)C=C[C@]4(C)[C@@]3(F)[C@@H](O)C[C@]2(C)[C@@]1(O)C(=O)CO` [Betamethasone] (compound 10 µM), in that order: -1.59, 1.5 and -0.96.
On the same counts, the results for `CNC(=O)c1cnn(-c2nc(N)c3ncn([C@@H]4O[C@H](CO)[C@@H](O)[C@H]4O)c3n2)c1` [Regadenoson] (compound 10 µM) are 1.19, 1.71 and 0.29.
Consider `CN(C)CCN1C(=O)c2cccc3cc(NC(N)=O)cc(c23)C1=O` (compound 10 µM), for which the “phospho-S6 immunofluorescence (z-score)” value reads like this: (co-treatment: GDC0941 450 nM) 1.29; (co-treatment: lapatinib 1 uM) 7.09; (co-treatment: vehicle) 0.12.
On the same counts, the results for `CN1CCN2c3ncccc3Cc3ccccc3C2C1` (configuration not stated) [Mirtazapine] (compound 10 µM) are 0.65, 0.99 and -0.48.
